Assay results from PubChem BioAssay (NCI).
The panel holds about 83,000 compounds, 20% with a hit somewhere; the sample as a whole holds those more often.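 The test compound was applied at a single concentration to cells in 96-well plates for 48 hours, and percent growth was recorded.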 A number with no mark means an inactive call. Active and inactive are the calls of the source. The calls were made as follows: active = growth percent below 10; inactive = the rest.

How the values were obtained:
Assay in all cases: NCI-60 one-dose screen, 48 h (100 = growth as untreated, 0 = no growth, -100 = all killed)
Settings in all cases: 10 µM unless noted
[1] = tested on: NCI-H23 lung
[2] = tested on: NCI-H226 lung
[3] = tested on: NCI-H322M lung
[4] = tested on: HOP-62 NSCLC
[5] = tested on: NCI-H460 lung
[6] = tested on: HOP-92 NSCLC
[7] = tested on: NCI-H522 lung
[8] = tested on: A549/ATCC NSCLC
[9] = tested on: 786-0 renal
[10] = tested on: DU-145 prostate
[11] = tested on: K-562 leukemia
[12] = tested on: MALME-3M melanoma
[13] = tested on: MDA-MB-231 breast
[14] = tested on: RXF 393 renal
[15] = tested on: SF-268 CNS
[16] = tested on: SF-295 CNS
[17] = tested on: SF-539 CNS
[18] = tested on: UACC-257 melanoma
[19] = tested on: M14 melanoma

| SMILES | growth [1] | growth [2] | growth [3] [%] | growth [4] | growth [5] | growth [6] | growth [7] | growth [8] | growth [9] | growth [10] [%] | growth [11] | growth [12] | growth [13] | growth [14] | growth [15] | growth [16] | growth [17] | growth [18] | growth [19] |
| --- | --- | --- | --- | --- | --- | --- | --- | --- | --- | --- | --- | --- | --- | --- | --- | --- | --- | --- | --- |
| N#Cc1cccc(-c2nc3ccccn3c2NCCN2CCOCC2)c1 | 98.6% | 93.6% | 87.1 | 72.5% | 98.8% | 93% | 85.8% | 90.4% | 96.1% | 106 | 97.3% | 108% | 94.6% | 96.3% | 90.3% | 101% | 92.2% | 98.8% | 89.9% |
| NC(=O)c1c(NC(=O)c2ccc(C(F)(F)F)cc2Cl)sc2c1CCC(=O)C2 | -7.98% (active) | -22.6% (active) | 14 | 1.14% (active) | 0.92% (active) | -61.7% (active) | -25.6% (active) | 9.42% (active) | 17.1% | 18.9 | -11.7% (active) | -24.7% (active) | -55.3% (active) | -39% (active) | -2.06% (active) | -27.2% (active) | -84.8% (active) | -22.4% (active) | -30.1% (active) |
| NC(N)=N/N=C/CO | 103% | 99% | 99.7 | 105% | 104% | 108% | 106% | 97.9% | 99.9% | 101 | 99.2% | 111% | 111% | 109% | 105% | 103% | 97.5% | 95.9% | 99% |
| CCCCCCCSc1ccc(C(=O)O)cc1 | 102% | 97.2% | 99.7 | 106% | 104% | 83.5% | 100% | 98.9% | 100% | 119 | 105% | 111% | 112% | 94.4% | 109% | 94.3% | 99.7% | 95.8% | 113% |
| CCN(CC)CCOC(=O)N1c2ccccc2Sc2ccccc21 | 104% | 95.2% | 89.7 | 88.7% | 103% | 73.1% | 68.7% | 88.9% | 91.4% | 99.9 | 90.7% | 91.4% | 81.9% | 98.3% | 102% | 93.8% | 100% | 102% | 93.4% |
| N=C(N)c1ccc(-c2ccc(-c3ccc(Cl)cc3Cl)o2)nc1 | 78% | 96.9% | 30.7 | 29.1% | -63.2% (active) | 77.4% | 30% | 6.38% (active) | -22% (active) | 24.1 | 1.13% (active) | 90% | -38% (active) | 64.4% | 80.1% | -62.8% (active) | 42.6% | 91.4% | 70.2% |
| CS(=O)(=O)c1ccc(-c2nc3cc(Cl)ccc3n2CC(=O)NO)cc1 | 94.7% | 88.7% | 98.6 | 97.1% | 101% | 98% | 86.3% | 94.1% | 99.5% | 101 | 95.7% | 108% | 93.8% | 94.9% | 89.2% | 98% | 101% | 102% | 93.6% |
| COc1cc(-c2cccc([N+](=O)[O-])c2)c(-c2nc(-c3ccccc3)c(-c3ccccc3)n2C2CC2)cc1OC | 68% | 62.5% | 71.9 | 92.6% | 55.5% | 34.6% | 44% | 44.7% | 73.3% | 87.1 | 32.6% | 74.2% | 72.4% | 69.1% | 77% | 42.7% | 88.5% | 56.8% | 40% |
